# Reference: PubChem BioAssay (EPA / NIEHS)
# Results filed as inconclusive are left out. The source made the active and inactive calls. Rule for the calls: active = hit-call score of the fitted dose curve at least 0.9, where 1 is the maximum; inconclusive = response in the unintended direction; inactive = score below 0.9.
# Target: Oxysterols receptor LXR-alpha (Homo sapiens) (UniProt Q13133)
# Assay: ATG_LXRa_TRANS: Attagene TRANS-FACTORIAL HepG2 Assay for human Liver X Receptor alpha (LXRa) (AID 2282980)
# Details: HepG2 Attagene TRANS reporter, LXRa transactivation
# Protocol: ATG_TRANS is a cell-based, multiplexed-readout assay that uses HepG2, a human liver cell line, with measurements taken at 24 hours after chemical dosing in a 24-well plate.ATG_LXRa_TRANS is one of 30 assay component(s) measured or calculated from the ATG_TRANS assay. It is designed to make measurements of mRNA induction, a form of inducible reporter, as detected with fluorescence intensity signals by Reverse transcription polymerase chain reaction (RT-PCR) and Capillary electrophoresis technology.Data from the assay component ATG_LXRa_TRANS was analyzed into 1 assay endpoint. This assay endpoint, ATG_LXRa_TRANS, was analyzed in the positive analysis fitting direction relative to DMSO as the negative control and baseline of activity. Using a type of inducible reporter, measures of mRNA for gain-of-signal activity can be used to understand the reporter gene at the transcription factor-level as they relate to the gene NR1H3. Furthermore, this assay endpoint can be referred to as a primary readout, because this assay has produced multiple assay endpoints where this one serves a reporter gene function. To generalize the intended target to other relatable targets, this assay endpoint is annotated to the nuclear receptor intended target family, where the subfamily is non-steroidal.
# Human liver HepG2 cells are transiently transfected with multiple reporter transcription units (MRTUs) in 6-well plates using FuGene 6 reagent (Roche; 3 ml FuGene/1 mg DNA). The MRTU constructs are regulated by a cis-regulating element (promoter). […] A major difference between the CIS and TRANS system is that in CIS activities of endogenous TFs are measured, whereas the TRANS assay evaluates changes in activities of exogenous, chimeric NR-Gal4 proteins. […] At the end of 24 hour incubation, total RNA was isolated using TriZol reagent (Invitrogen). The isolated RNA is then reverse-transcribed using oligo(dT) primer and Mo-MLV reverse transcriptase (Invitrogen) with DNAse I (Ambion) treatment for 30 min. The one-tenth of the produced cDNA was amplified by PCR using Taq DNA polymerase (Invitrogen) and two reporter sequence-specific primers. The PCR products were fluorescently labeled by primer extension with 6-arboxyfluorescein (6-FAM) 5'-labeled reporter sequence-specific primer (2 min at 95 C, 20 s at 68 C and 10 min at 72 C) and these products were digested with 5U of HpaI (New England Biolabs) for 2h at 37 C. The fragments were purified using Qiaquick PCR columns (Qiagen), analyzed on an ABI 3130xL genetic analyzer (Applied Biosystems) with peak positions identified by using a set of X-rhodamine (ROX)-labeled MapMarker1000 molecular weight standards (BioVentures). The raw capillary electrophoresis data was processed using Attagraph software (Attagene).
# Chain of Oxysterols receptor LXR-alpha (Homo sapiens) (Q13133 whole entry, looked up): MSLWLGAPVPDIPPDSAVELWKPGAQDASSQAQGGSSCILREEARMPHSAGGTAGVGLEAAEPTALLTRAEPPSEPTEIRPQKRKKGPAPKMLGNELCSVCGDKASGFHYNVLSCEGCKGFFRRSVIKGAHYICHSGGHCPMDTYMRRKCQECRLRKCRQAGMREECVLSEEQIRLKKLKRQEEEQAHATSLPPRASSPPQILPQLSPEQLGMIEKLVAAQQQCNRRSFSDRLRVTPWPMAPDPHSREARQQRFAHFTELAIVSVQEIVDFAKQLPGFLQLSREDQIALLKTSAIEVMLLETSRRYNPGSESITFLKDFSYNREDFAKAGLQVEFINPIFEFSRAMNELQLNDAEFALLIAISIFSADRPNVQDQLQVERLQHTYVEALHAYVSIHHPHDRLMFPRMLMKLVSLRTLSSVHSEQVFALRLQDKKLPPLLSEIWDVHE
Compound,outcome,AC50
OCC(F)(F)C(F)(F)C(F)(F)C(F)(F)C(F)(F)C(F)(F)CO,inactive,–
COCCC(=O)OC,inactive,–
Cc1cnccn1,inactive,–
CC(C)C(=O)OCc1ccccc1,inactive,–
C=C(C)C(=O)OCC(F)(F)C(F)(F)C(F)(F)C(F)F,inactive,–
CC1CCCCC1,inactive,–
CC1=CC2C3C=CC(C3)C2C1C (stereo not given),inactive,–
CCCCCCCCCCCCC[N+](C)(C)Cc1ccccc1,inactive,–
CCOC(=O)CCC(C)=O,inactive,–
CC1=CCC(=O)O1,inactive,–
CCN(CCO)S(=O)(=O)C(F)(F)C(F)(F)C(F)(F)C(F)(F)C(F)(F)C(F)(F)C(F)(F)C(F)(F)F,inactive,–
C=C(C)CCCC,inactive,–
CCOC(=O)CC(=O)C(F)(F)C(F)(F)F,inactive,–
FC(F)(F)C(F)(F)C(F)(F)C(F)(F)C(F)(F)C(F)(F)C(F)(F)CCI,inactive,–
N#Cc1ccccc1O,inactive,–
CCC(C)CO (stereo not given),inactive,–
O=C(O)C(F)(F)C(F)(F)C(F)(F)C(F)(F)C(F)(F)C(F)(F)C(F)F,inactive,–
NS(=O)(=O)C(F)(F)C(F)(F)C(F)(F)C(F)(F)C(F)(F)C(F)(F)F,inactive,–
Cc1ccc([N+](=O)[O-])c(C)c1,inactive,–
CC(=O)C=O,inactive,–

Compound,outcome,AC50
COCCOCCC[Si](C)(O[Si](C)(C)C)O[Si](C)(C)C,inactive,–
Cc1cc(=O)[nH]c(C(C)C)n1,inactive,–
Cc1cccc(C)n1,inactive,–
NCC(F)(F)C(F)(F)C(F)(F)C(F)(F)C(F)(F)C(F)(F)C(F)(F)C(F)(F)F,inactive,–
CCOCOCC,inactive,–
O=C(O)CCC(F)(F)C(F)(F)C(F)(F)C(F)(F)C(F)(F)C(F)(F)C(F)(F)F,inactive,–
O=S(=O)(O)CCC(F)(F)C(F)(F)C(F)(F)C(F)(F)C(F)(F)C(F)(F)C(F)(F)C(F)(F)F,inactive,–
Cc1cc(O)c(C(C)(C)C)cc1C(C)(C)C,–,2.99 µM (active)
CC(C)(C)c1cc(CCC(=O)NCCCCCCNC(=O)CCc2cc(C(C)(C)C)c(O)c(C(C)(C)C)c2)cc(C(C)(C)C)c1O,inactive,–
Cc1ccc(O)c(-n2nc3ccccc3n2)c1,inactive,–
N#CCCOCCC#N,inactive,–
Cc1ccc(O)cn1,–,25.4 µM (active)
O=C(O)C(F)(F)C(F)(F)C(F)(F)OC(F)(F)F,inactive,–
C#CC(O)CCC (stereo not given),inactive,–
O=C(F)C1(F)C(F)(F)C(F)(F)C(F)(F)C(F)(F)C1(F)F,inactive,–
O=S(=O)(O)c1ccc(Cl)cc1,inactive,–
CCCCCCCCCCCCCCCCC,inactive,–
O=C1OC(=O)c2ccc3c4c(ccc1c24)C(=O)OC3=O,inactive,–
O=C(c1ccccc1)c1ccc(O)cc1O,inactive,–
O=C(O)CCC(F)(F)C(F)(F)C(F)(F)F,inactive,–
